IL1B secr inh – qHTS for Inhibitors of Inflammasome Signaling: IL-1-beta AlphaLISA Primary Screen; THP-1 LPS/ATP IL-1B secretion, AlphaLISA, 16 h; hits give low values; actives 4.7% (n = 360,000); AID 743279, 2014; activity change, % at 57.5 µM; in the data active = activity change below about -50%; inconclusive = mostly about -30% to -49%; also: % is scaled to controls: 0 for no effect and ±100 for the full control effect
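THP-1 cells pretreated 1 hr with compounds (up to 57.5 uM final), then stimulated with LPS (250 ng/mL final) plus ATP (1.25 mM final); secreted IL-1B measured by AlphaLISA after 16 hr, decreased signal indicating inhibition.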
DRD3 agonist – qHTS of D3 Dopamine Receptor Agonist: qHTS; D(3) dopamine receptor (Homo sapiens), P35462; D3R DiscoveRx beta-arrestin cells, luminescence, 90 min; max activation, %; actives 0.58% (n = 410,000); in the data active = max activation above about 30%; also: 0% is about no effect
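Agonist mode: compounds and dopamine controls were applied to plated cells for 90 min at 37 degrees C after an overnight attachment at 1500 cells/well. Luminescent read-out followed 30 - 60 minutes at room temperature with DiscoveRx detection reagent.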
DRD3 antagonist – qHTS of D3 Dopamine Receptor Antagonist: qHTS; AID 652054, 2013; actives 2.5% (n = 360,000); D(3) dopamine receptor (Homo sapiens), P35462; D3R cells, DiscoveRx beta-arrestin luminescence, antagonist mode; hits give low values; max response, negative = inhibition, %; in the data active = max response below about -50%; inconclusive = no clear call, values can overlap the other calls; also: % is scaled to controls: 0 for no effect and ±100 for the full control effect
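Cells expressing the human receptor were seeded at 1500 cells/well, incubated overnight at 37 degrees C in 5% CO2, then exposed to library compounds with dopamine controls for 90 minutes at 37 degrees C before luminescent detection.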
DT40 TDP1 CPT – qHTS for Inhibitors of human tyrosyl-DNA phosphodiesterase 1 (TDP1): qHTS in cells in presence of CPT; chicken DT40 Tdp1-/-;hTDP1 cells + 20 nM CPT, ATP luminescence, 48 h; Potency, µM (series often up to 46.2 µM), without a hit: at the top dose activity change, negative = growth inhibition, most hits filed as inhibitors; actives 12% (n = 420,000); AID 686979, 2013; also: potency is read from the fitted curve at half-maximal effect; % is scaled to controls: 0 for no effect and ±100 for the full control effect; nearly all actives have a fitted effect of over 55% in size
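Chicken DT40 Tdp1-/- cells complemented with human TDP1, 400 cells/well, exposed to compounds plus 20 nM camptothecin for at least 48 h at 37 C; viability read as ATP content by CellTiter-Glo luminescence.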
ClpP mod – qHTS Assay for Activators of ClpP; ATP-dependent Clp protease proteolytic subunit (Bacillus subtilis (strain 168)), P80244; purified B. subtilis ClpP, FRET peptide cleavage, 20 min; Potency, µM (doses to about 57.5 µM), inactives show top-dose activity change, negative = active; actives 1.9% (n = 340,000); AID 651965, 2013; active = well fitted falling curve with a large enough effect; inconclusive = small, poorly fitted or top-dose-only effect; inactive = no such curve, though single readings can be large or run the other way; also: potency is read from the fitted curve at half-maximal effect; the source files actives as falling curves though it sought activators and does not explain the sign; nearly all actives have a fitted effect of over 65% in size
Target sequence (P80244 whole entry, looked up): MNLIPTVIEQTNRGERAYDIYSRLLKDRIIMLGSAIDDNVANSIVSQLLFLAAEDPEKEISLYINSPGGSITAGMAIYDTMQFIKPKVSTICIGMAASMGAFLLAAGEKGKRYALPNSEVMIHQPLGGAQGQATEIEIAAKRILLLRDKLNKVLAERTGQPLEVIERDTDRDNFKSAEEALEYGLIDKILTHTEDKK
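Purified B. subtilis ClpP, 10 microg/mL final in Tris/HCl pH8 with KCl, BSA, glycerol and Tween-20, cleaved an Abz/nitrotyrosine-quenched decapeptide. Fluorescence (ex 320, em 430) was read at 0 and 20 min at room temperature. Delta was normalized to 5.8 microM ADEP and DMSO/no-enzyme controls.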
TDP1 cell noCPT – qHTS for Inhibitors of human tyrosyl-DNA phosphodiesterase 1 (TDP1): qHTS in cells in absence of CPT. Potency, µM (doses to about 46.2 µM), for inactives: top-dose activity change, negative = growth inhibition, usual class: inhibitors. actives 15% (n = 420,000). DT40 Tdp1-/- hTDP1 cells, no CPT, ATP luminescence, 48 h; also: potency is read from the fitted curve at half-maximal effect; % is scaled to controls: 0 for no effect and ±100 for the full control effect; nearly all actives have a fitted effect of over 55% in size
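Cells were dispensed at 400 per well, compounds added by pin tool, plates incubated ≥48 hr at 37 °C, then CellTiter-Glo added for 30 min at room temperature before luminescence reading. Line: DT40 Tdp1-/- complemented with hTDP1; camptothecin omitted.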
An asterisk follows results filed as active; ? = inconclusive; / = no result given; ! = a repeat was not active. Hits are enriched below; roughly 21% of the tested compounds scored in any of these assays. Unless noted, calls follow the shape of the dose curve; as a rule, active = well fitted inhibition curve with a large enough effect; inconclusive = small, poorly fitted or top-dose-only effect; inactive = flat fitted curve, though single readings scatter.

SMILES	IL1B secr inh	DRD3 agonist	DRD3 antagonist	DT40 TDP1 CPT	ClpP mod	TDP1 cell noCPT
O=[N+]([O-])c1ccc2c(c1)C=C/C2=C\c1ccccc1	/	/	/	-19%	0%	-11%
COCCNC(=O)c1cccc2c1-c1ccccc1C2=O	12	7	-10	-1%	0%	6%
N=c1ncn(C2OC(CO)C(O)C2O)c2nc(Br)[nH]c12 (stereo unspecified)	-26	-1	-23	-1%	0%	?
COc1cc2c(N3CCOCC3)cc(O)c(CC(=O)Nc3ccccc3)c2cc1OC	11	-1	8	-1%	28µM*	-9%
CSC1=C(C#N)C(c2ccc3c(c2)OCO3)C2=C(CCCC2=O)N1 (stereo unspecified)	-14	-3	8	?	-3%	-22%
COc1ccc(S(=O)(=O)N2CCOCC2)cc1NC(=O)c1ccncc1	-4	1	15	-2%	1%	-1%
COc1ccc(NC(=O)C(Cc2ccccc2)n2cccc2)c(OC)c1 (stereo unspecified)	-6	-10	13	23µM*!	2%	18µM*!
COc1ccc(-c2cc(C(=O)Nc3c(C)nn(Cc4ccccc4C)c3C)no2)cc1	/	2	/	-2%	-19%	-30%
Cc1ccc(CN2C(=O)CCC2C(=O)NCCCN2CCCC(C)C2)cc1 (stereo unspecified)	49	-4	14	9%	-2%	10%
Cc1ccc(S(=O)(=O)N2CCN(c3nc(-c4cccs4)nc(C)c3C)CC2)cc1	/	/	/	10%	-3%	8%
CN1CCN(CCCNC(=O)c2ccc3c(Cl)c4c(nc3c2)CCCC4)CC1	-56*	-5	-16	?	-6%	21µM*
COc1ccccc1-c1nnc2n1N=C(c1ccc(O)c(O)c1)CS2	115	2	-30	6.5µM*	1%	6.5µM*
COc1ccccc1N1CCN(C(=O)NCc2ccc(Cl)cc2)CC1	-22	-3	2	-8%	/	?
Cn1c(=O)c2c(-c3ccccc3)n(-c3ccccc3)cc2n(C)c1=O	22	13	33	3.7µM*	1%	4.6µM*
CCc1ccc(NC(=O)C2CCCN2c2nn3c(=O)cc(C)nc3s2)cc1 (stereo unspecified)	20	-3	24	-12%	1%	?
C[C@@H]1CN([C@H](C)CO)C(=O)c2c(c3ccccc3n2C)-c2ccccc2CO[C@H]1CN(C)Cc1ccc(C(F)(F)F)cc1	?	3	-13	?	-9%	21µM*
Cc1cccc(C(=O)OCC(=O)N(C)CC(=O)Nc2ccc(Cl)c(C(F)(F)F)c2)c1	0	0	15	15µM*	0%	?
O=C1C=C(N2CCN(c3ccccn3)CC2)C(=O)c2c(O)ccc(O)c21	-15	-22	-28	1.5µM*	-7%	4.1µM*
O=C(COC(=O)CN1C(=O)NC2(CCCCC2)C1=O)Nc1cc(F)ccc1F	0	-3	-13	?	-1%	-4%
O=C(Nc1ccc(OC(F)F)c(Cl)c1)c1ccccn1	-4	0	-3	?	-4%	?
CCc1ccccc1N(C(=O)c1snc(C(N)=O)c1N)C(C(=O)NCC1CCCO1)c1ccc(OC)c(OC)c1 (stereo unspecified)	8	13	14	16µM*	/	12µM*
O=C(CN1CCCc2ccccc21)N/N=C/c1ccccc1O	40	-5	-3	-99%	28µM*	4.1µM*
COc1ccc(CN2CC[C@H]3C=CCc4cccc(c43)C2)cc1	5	-34	-103*	?	-2%	?
COc1ccc(CNc2ncnc3ccc(-c4cccc(C#N)c4)cc23)c(OC)c1	/	/	/	?	/	26µM*
Cc1onc(C(=O)NN)c1-c1csc(COc2ccc(Cl)cc2)n1	-24	44*	4	21µM*	1%	15µM*

Compound activity: PubChem BioAssay, National Center for Advancing Translational Sciences (NCATS)
